For assay [1], the target named is Gonadotropin-releasing hormone receptor (Homo sapiens) (UniProt P30968). Description: Human gonadotropin-releasing hormone receptor (GnRHR) small molecule agonists, calcium flux assay in GnRHR-HEK293 cells (AID 1920063). Also: nearly all actives have a fitted effect of over 35% in size. The procedure, abridged: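 Tox21-format agonist screen using human GnRHR-expressing HEK293 cells and a fluorescent calcium dye; kinetic 3-min fluorescence reading after compound addition, 15-point concentration series run in triplicate.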
Chain of Gonadotropin-releasing hormone receptor (Homo sapiens) (P30968 whole entry, looked up): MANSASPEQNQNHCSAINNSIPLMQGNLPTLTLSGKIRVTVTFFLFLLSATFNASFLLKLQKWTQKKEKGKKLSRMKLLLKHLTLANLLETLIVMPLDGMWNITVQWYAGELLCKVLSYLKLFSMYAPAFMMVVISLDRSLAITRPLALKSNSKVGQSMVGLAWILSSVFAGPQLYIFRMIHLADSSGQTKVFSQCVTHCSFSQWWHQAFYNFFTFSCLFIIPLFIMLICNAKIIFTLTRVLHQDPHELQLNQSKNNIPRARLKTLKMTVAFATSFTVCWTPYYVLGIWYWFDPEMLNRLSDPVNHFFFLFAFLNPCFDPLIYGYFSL
In general terms: Calcium flux is commonly read through the fluorescence of an indicator in the cells.

For assay [2], the target named is KiSS-1 receptor (Homo sapiens) (UniProt Q969F8). Description: Human kisspeptin (KISS1R) small molecule agonists, calcium flux assay in KISS1R-HEK293 cells (AID 1920064; active = well fitted activation curve with a large enough effect in the repeat runs). The procedure, abridged: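 Intracellular calcium mobilization in KISS1R-HEK293 cells was recorded by fluorescence (Ex/Em 480/540) for 3 min following compound addition to cells pre-loaded 1 h with calcium dye.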
Chain of KiSS-1 receptor (Homo sapiens) (Q969F8 whole entry, looked up): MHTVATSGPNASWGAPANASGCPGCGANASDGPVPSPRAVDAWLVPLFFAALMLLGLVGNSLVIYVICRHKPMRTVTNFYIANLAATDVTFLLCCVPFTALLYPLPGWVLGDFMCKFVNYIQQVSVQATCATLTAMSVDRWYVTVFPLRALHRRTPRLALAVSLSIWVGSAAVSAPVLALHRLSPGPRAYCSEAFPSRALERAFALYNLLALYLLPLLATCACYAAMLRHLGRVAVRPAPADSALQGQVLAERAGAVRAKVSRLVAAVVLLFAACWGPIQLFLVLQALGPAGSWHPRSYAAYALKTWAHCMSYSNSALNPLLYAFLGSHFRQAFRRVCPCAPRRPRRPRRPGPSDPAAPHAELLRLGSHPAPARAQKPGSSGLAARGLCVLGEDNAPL

Assay [3] in a line: p53 small molecule agonists, cell-based qHTS assay with human liver microsomes (AID 1963577).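 Also: p53 response element beta-lactamase reporter cells with liver microsomes plus NADPH.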 In a few lines: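 Metabolically competent format: test substances, human liver microsomes and NADPH (both 0.5 mg/mL final) incubated with p53RE-bla cells 16 h at 37 C. Beta-lactamase reporter signal then quantified by fluorescence.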
Assay [4] is described as follows: p53 small molecule agonists, cell-based qHTS assay with rat liver microsomes (AID 1963578). Also: potency is read from the fitted curve at half-maximal effect. The procedure, abridged: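 Each plate received p53RE-bla cells, then compound, then rat liver microsomes and NADPH (both 0.5 mg/mL final). Plates were held 16 h at 37 C, and beta-lactamase activity was detected with LiveBLAzer over 2 h.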
Background: Quantitative high-throughput screening tests each substance at several concentrations.

Assay [5] can be described thus: p53 small molecule agonists, cell-based qHTS assay with human liver microsomes: qHTS cell viability counter screen (AID 1963579). Also: nearly all actives have a fitted effect of over 45% in size. The procedure, abridged:
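Tox21 library compounds, delivered from DMSO stocks, were tested on p53RE-bla cells together with 0.5 mg/mL human liver microsomes and 0.5 mg/mL NADPH (final) over 16 h at 37 C; CellTiter-Glo luminescence served as the cytotoxicity measure.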

Assay [6] in a line: p53 small molecule agonists, cell-based qHTS assay with rat liver microsomes: qHTS cell viability counter screen (AID 1963580). Also: nearly all actives have a fitted effect of over 45% in size. In a few lines:
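HCT-116 p53RE-bla, 4,000 cells/well, 5 h pre-incubation; cpd + rat liver microsomes 0.5 mg/mL + NADPH 0.5 mg/mL (final); 16 h, 37 C; CellTiter-Glo, 30 min RT; luminescence.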

Assay [7] is described as follows: p53 small molecule agonists, cell-based qHTS assay: qHTS cell viability counter screen (AID 1963581). Also: nearly all actives have a fitted effect of over 45% in size. The procedure, abridged:
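Compounds are pinned onto HCT-116 p53RE-bla cells and left 16 h at 37 C. Following the reporter FRET read, ATP is quantified by CellTiter-Glo luminescence after 30 min at room temperature.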

A short description of assay [8]: p53 small molecule agonists, cell-based qHTS assay (AID 1963582; active = well fitted activation curve with a large enough effect in the signal ratio in the repeat runs, not every such curve was filed as active; the % refers to the signal ratio). The procedure, abridged: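 Agonist activity was scored from beta-lactamase FRET fluorescence in p53RE-bla cells treated 16 h at 37 C with compounds in DMSO, substrate incubation being 2 h at room temperature.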
The target of assay [9] is 5-hydroxytryptamine receptor 2A (Homo sapiens) (UniProt P28223). Description: 5-hydroxytryptamine receptor 2A (HTR2A) small molecule antagonists, cell-based qHTS assay (AID 1963586). Also: nearly all actives have a fitted effect of over 45% in size. The procedure, abridged:
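Antagonist-mode intracellular calcium assay: DOI (4 nM) added after 5 min compound pre-incubation at room temperature to dye-loaded HTR2A-CHO cells. Fluorescence followed for 3 min, sampled every second.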

The target is the same in assay [10]. The assay is described as follows: 5-hydroxytryptamine receptor 2A (HTR2A) small molecule agonists, cell-based qHTS assay (AID 1963587). Also: nearly all actives have a fitted effect of over 30% in size. The procedure, abridged:
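Kinetic calcium-flux fluorescence (2 min, 1 sec intervals) after compound addition in agonist mode. HTR2A-CHO cells were cultured 18 h, then dye-loaded 1 h at 37 C.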

For assay [11], the target named is Muscarinic acetylcholine receptor M1 (Homo sapiens) (UniProt P11229). The assay is described as follows: Cholinergic receptor muscarinic 1 (CHRM1) small molecule antagonists, cell-based qHTS assay (AID 1963588). Also: nearly all actives have a fitted effect of over 40% in size. The procedure, abridged: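 CHRM1-CHO calcium-flux assay, antagonist mode. Cells were seeded 18 h, dye-loaded 1 h at 37 C and given compound for 5 min at RT, then acetylcholine was added at 50nM. FDSS fluorescence was read 3 min; 15 concentrations, three runs.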
Chain of Muscarinic acetylcholine receptor M1 (Homo sapiens) (P11229 whole entry, looked up): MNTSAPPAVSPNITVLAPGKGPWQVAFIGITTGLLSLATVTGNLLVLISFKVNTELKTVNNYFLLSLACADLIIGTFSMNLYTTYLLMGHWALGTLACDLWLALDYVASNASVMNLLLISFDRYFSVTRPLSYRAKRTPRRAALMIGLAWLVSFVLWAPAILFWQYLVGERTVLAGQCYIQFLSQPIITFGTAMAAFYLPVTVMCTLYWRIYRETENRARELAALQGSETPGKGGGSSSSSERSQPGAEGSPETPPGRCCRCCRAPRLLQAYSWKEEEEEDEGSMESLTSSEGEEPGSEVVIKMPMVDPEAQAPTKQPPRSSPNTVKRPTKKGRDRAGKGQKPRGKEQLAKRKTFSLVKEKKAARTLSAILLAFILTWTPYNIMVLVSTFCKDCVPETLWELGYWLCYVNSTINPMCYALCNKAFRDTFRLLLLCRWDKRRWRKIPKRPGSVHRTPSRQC

The target is the same in assay [12]. Description: Cholinergic receptor muscarinic 1 (CHRM1) small molecule agonists, cell-based qHTS assay (AID 1963589). Also: nearly all actives have a fitted effect of over 35% in size. The procedure, abridged:
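Stable CHRM1-CHO cells (human receptor) were incubated 18 h, dye-loaded for 1 h at 37 C and exposed to test compounds for agonist activity, with calcium-dependent fluorescence followed kinetically.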

Assay [13] can be described thus: cAMP Responsive Elements (CRE) small molecule agonists, cell-based qHTS assay (AID 1963590). The procedure, abridged: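 FRET-based beta-lactamase readout (LiveBLAzer B/G, 2 h RT) quantified CRE activation in HEK 293T CRE-bla cells after 3 h treatment with DMSO-dissolved compounds.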
The nature of assay [14]: cAMP Responsive Elements (CRE) small molecule antagonists, cell-based qHTS assay (AID 1963591; active = well fitted inhibition curve with a large enough effect in the signal ratio in the repeat runs, not every such curve was filed as active; the % refers to the signal ratio). The procedure, abridged:
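qHTS in CRE-bla HEK 293T cells: compound in DMSO, then 0.25 uM NKH477 (final), 3 h at 37 °C/5% CO2; beta-lactamase FRET read-out after 2 h substrate incubation.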

The target in assay [15] is Beta-2 adrenergic receptor (Homo sapiens) (UniProt P07550). Description: Adrenergic beta2 receptor (ADRB2) small molecule antagonists, cell-based qHTS assay (AID 1963592). Also: series mostly up to about 92 µM; nearly all actives have a fitted effect of over 50% in size. The procedure, abridged:
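Cells (CHO, stable ADRB2 overexpression) incubated 18-20hr at 37C; compounds added from DMSO; agonist mix (1nM isoproterenol, 100uM IBMX, 25uM Ro-20-1724) added; 0.5hr RT; d2-cAMP and anti-cAMP-cryptate added; 1hr RT; 665/615 nm read.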

The target of assay [16] is D(2) dopamine receptor (Homo sapiens) (UniProt P14416). The assay is described as follows: Dopamine D2 receptor (DRD2) small molecule agonists, cell-based qHTS assay (AID 1963594). Also: nearly all actives have a fitted effect of over 35% in size. In a few lines: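 cAMP accumulation in DRD2-HEK293 cells measured by HTRF after 1 h detection; compounds added 10 min before NKH477 (200nM […]) forskolin-analogue stimulation, 30 min at room temperature, with Ro20-1724 present at 0.1 mM final.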
Chain of D(2) dopamine receptor (Homo sapiens) (P14416 whole entry, looked up): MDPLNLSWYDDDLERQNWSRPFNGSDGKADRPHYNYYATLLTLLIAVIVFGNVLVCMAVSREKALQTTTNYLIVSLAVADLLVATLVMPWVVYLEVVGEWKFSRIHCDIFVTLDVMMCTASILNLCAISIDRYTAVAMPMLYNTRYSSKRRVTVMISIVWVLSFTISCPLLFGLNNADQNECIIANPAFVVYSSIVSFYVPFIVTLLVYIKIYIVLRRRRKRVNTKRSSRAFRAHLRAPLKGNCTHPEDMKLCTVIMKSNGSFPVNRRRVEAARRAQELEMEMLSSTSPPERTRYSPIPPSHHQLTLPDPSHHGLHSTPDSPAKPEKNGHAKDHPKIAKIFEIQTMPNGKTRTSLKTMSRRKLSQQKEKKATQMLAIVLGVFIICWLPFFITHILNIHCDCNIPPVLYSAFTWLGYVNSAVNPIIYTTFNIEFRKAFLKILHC

Assay [17] shares this target. The assay is described as follows: Dopamine D2 receptor (DRD2) small molecule antagonists, cell-based qHTS assay (AID 1963595; active = well fitted inhibition curve with a large enough effect in the signal ratio in the repeat runs, with a control signal flat; the % refers to the signal ratio; also: potency is read from the fitted curve at half-maximal effect). In a few lines: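 Stable D2 receptor HEK293 line, 24 h after seeding. Compound preincubated 10 min, then quinpirole (12 nM) with forskolin analogue NKH477 (200 nM), 30 min, room temperature. Detection by time-resolved FRET of cAMP.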
The nature of assay [18]: G protein-coupled receptor (GPCR) small molecule agonists, calcium flux assay: HEK293 wild type cell line counter screen (AID 1920065). In a few lines: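 In this agonist-mode screen, ATP is the positive control and DMSO the vehicle. Cells grow 18 h before a 1 h dye incubation at 37 C; signal is taken at Ex/Em 480/540 over 3 min.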
A short description of assay [19]: Nuclear factor erythroid 2-related factor 2/antioxidant responsive element (Nrf2/ARE) small molecule agonists: luciferase reporter gene qHTS assay in human keratinocytes (AID 1919969). Also: nearly all actives have a fitted effect of over 35% in size. Background: Reporter assays use an easily measured gene product as a stand-in for the process of interest.
The target of assay [20] is Beta-2 adrenergic receptor (Homo sapiens) (UniProt P07550). The assay is described as follows: Adrenergic beta2 receptor (ADRB2) small molecule agonists, cell-based qHTS assay (AID 1963593).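 Also: CHO cells stably overexpressing human ADRB2.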 In a few lines: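 CHO cells stably over-expressing ADRB2 were plated overnight at 37C, then dosed with compounds plus a stimulation mix containing 100uM IBMX and 25uM Ro-20-1724 for 0.5hr at room temperature. cAMP was measured by HTRF competition, 1hr.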
Chain of Beta-2 adrenergic receptor (Homo sapiens) (P07550 whole entry, looked up): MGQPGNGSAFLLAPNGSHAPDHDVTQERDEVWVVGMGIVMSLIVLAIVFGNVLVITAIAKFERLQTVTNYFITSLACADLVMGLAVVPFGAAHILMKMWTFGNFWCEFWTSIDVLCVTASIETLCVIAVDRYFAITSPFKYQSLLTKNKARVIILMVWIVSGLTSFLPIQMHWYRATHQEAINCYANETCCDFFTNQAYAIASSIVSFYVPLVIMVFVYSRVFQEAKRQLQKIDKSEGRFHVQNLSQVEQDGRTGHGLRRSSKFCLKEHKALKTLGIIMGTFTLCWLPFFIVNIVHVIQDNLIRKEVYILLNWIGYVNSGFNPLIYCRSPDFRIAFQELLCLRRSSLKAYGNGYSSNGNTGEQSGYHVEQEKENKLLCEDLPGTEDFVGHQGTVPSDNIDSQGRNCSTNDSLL

Unmarked numbers belong to inactive results. Inconclusive results are not listed. Activity calls are given as the source filed them. Unless noted, calls follow the shape of the full dose curve.

Chain of 5-hydroxytryptamine receptor 2A (Homo sapiens) (P28223 whole entry, looked up): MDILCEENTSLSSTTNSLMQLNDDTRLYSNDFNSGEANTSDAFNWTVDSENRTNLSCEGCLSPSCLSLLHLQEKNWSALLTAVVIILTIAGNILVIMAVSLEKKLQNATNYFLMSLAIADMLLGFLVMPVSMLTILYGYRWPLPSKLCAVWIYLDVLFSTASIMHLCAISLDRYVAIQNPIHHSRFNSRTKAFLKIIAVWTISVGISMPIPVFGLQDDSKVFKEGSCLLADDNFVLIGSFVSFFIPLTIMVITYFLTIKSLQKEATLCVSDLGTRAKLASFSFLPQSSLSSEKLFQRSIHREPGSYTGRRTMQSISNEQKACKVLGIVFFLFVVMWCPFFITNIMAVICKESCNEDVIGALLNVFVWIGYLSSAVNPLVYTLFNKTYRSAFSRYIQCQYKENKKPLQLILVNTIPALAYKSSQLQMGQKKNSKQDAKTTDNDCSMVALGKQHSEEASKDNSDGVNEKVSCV

Consider `CC(C)(C)OC(=O)c1ccccc1C(=O)O`, for which the Potency entry in assay [1], in assay [3], in [4], in assay [5], in assay [6] and in assay [7] was “inactive” in each case. Moreover, the Potency result in assay [8], in assay [9], in assay [10], in [11], in assay [12] and in [13] was “inactive” each time. Also, the Potency entry in assay [14], in [15], in [16] and in assay [17] was “inactive” throughout. Also, in [2], the result was inactive.

Turning to `CC(=O)c1cccnc1`, the Potency result in assay [1], in assay [4], in assay [5], in assay [6], in [7] and in assay [8] was “inactive” each time. The Potency result in assay [9], in [10], in [11], in assay [12], in assay [13] and in assay [14] was “inactive” each time. In addition, the Potency result in assay [15], in assay [16] and in assay [17] was “inactive” each time. Moreover, the outcome in assay [2] and in [18] was inactive.

For the compound `CC[C@@H](N)CO`, the Potency result in assay [1], in assay [4], in [5], in [6], in assay [10] and in assay [11] was “inactive” each time. The Potency result in assay [12], in [13], in assay [14], in assay [15], in [16] and in assay [17] was “inactive” throughout. Also, the outcome in [18] was inactive.

With `NC(=O)C(c1ccccc1)(c1ccccc1)[C@@H]1CCN(CCc2ccc3c(c2)CCO3)C1`, the Potency result in assay [1], in assay [3], in assay [6], in [7], in [8] and in assay [12] was “inactive” each time. In addition, the Potency entry in assay [13], in assay [15], in [16] and in [17] was “inactive” in each case. Also, the outcome in [2] and in assay [18] was inactive.

With `CCOC(=O)c1c(N)sc2c1CCN(Cc1ccccc1)C2`, the Potency entry in assay [19], in assay [1], in assay [3], in assay [5], in [6] and in [7] was “inactive” each time. Further, the Potency result in assay [8], in assay [9], in [10], in assay [11], in assay [12] and in assay [13] was “inactive” each time. For the same compound, the Potency entry in assay [20], in assay [16] and in [17] was “inactive” throughout. The outcome in assay [2] and in assay [18] was inactive. Further, the Potency in assay [4] was 15.8 µM (active).

For the compound `CCN(CC)CCNC(=O)c1cc(Br)c(N)cc1OC`, the Potency result in assay [19], in assay [1], in assay [3], in [4], in [5] and in [6] was “inactive” in each case. The Potency entry in [7], in assay [8], in assay [10], in assay [11], in [12] and in [14] was “inactive” throughout. The Potency entry in [15], in assay [20] and in [16] was “inactive” throughout. Besides, the outcome in assay [2] and in [18] was inactive. Besides, the Potency in assay [17] was 376 nM (active).

As for `CCCCCCCCCCCCCCCCOS(=O)(=O)O`, the Potency entry in [19], in [1], in assay [3], in [4], in assay [5] and in [6] was “inactive” each time. In addition, the Potency result in assay [7], in assay [8], in assay [11], in [12], in assay [13] and in assay [14] was “inactive” throughout. Also, the Potency result in [15], in assay [16] and in assay [17] was “inactive” in each case. Further, the result in [2] and in assay [18] was inactive.

The record behind these values is PubChem BioAssay (Tox21).
